40 compounds from PubChem BioAssay (NCI) can be followed below.

About 83,000 compounds went through this panel and 20% of them were active in at least one assay; those are over-represented in the sample as a whole.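 In brief: 96-well plates, 48 h treatment, single concentration, percent growth endpoint.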 Active and inactive are the calls of the source. The calls were made as follows: active = growth percent below 10; inactive = the rest.

One assay concerns UACC-62 melanoma. Nature of the assay: NCI-60 one-dose screen, 48 h (100 = growth as untreated, 0 = no growth, -100 = all killed). The conditions noted are these: 10 µM unless noted.
With `COc1ccccc1Cn1cc2c(c1)-c1oncc1CC2`, the growth is 54.6% (inactive).
The same measure, in the same setting: the result for `CC1=NN(c2cccc(Cl)c2)C(=O)/C1=C\c1cn(-c2nc(N3CCOCC3)nc(N3CCOCC3)n2)c2ccccc12` reads 103% (inactive).
Consider `NC(=O)c1c(Nc2ccccc2)nn2cc(-c3nc4ccccc4s3)c(N)nc12`, for which the growth was 97.3% (inactive).
On the same count and under the same terms, the result for `COc1cc(/C(=C2/O[C@@H]([C@H]3COC(C)(C)O3)[C@H]3OC(C)(C)O[C@@H]23)c2ccc3c(c2)OCO3)cc(OC)c1OC` reads 76.1% (inactive); that for `O=C(N/N=C/c1coc2ccccc2c1=O)c1cc2oc(-c3ccccc3)cc2[nH]1`, 94.6% (inactive).
Take `CCCCCCCCCC[N+](C)(C)C`: the growth was 28.5% (inactive).
With `CCCCCCC(=O)C(C)C`, the growth was 107% (inactive).
For `CCCC(=O)NNc1[nH]c(-c2ccc(OC)cc2)cc1C(=O)OCC`, the growth is 99.6% (inactive).
In the case of `O=C1c2cc([N+](=O)[O-])ccc2-c2cc(Cl)c(NC(=O)C(F)(F)F)cc21`, the growth is 101% (inactive).
With `N=C(c1ccccc1)N(Cc1ccccc1)Cc1ccccc1`, the growth is 87.3% (inactive).
With `CSCc1ncc(-c2ccc(C(F)(F)F)cc2)c(NC2CCCCCC2)n1`, the growth was 70.2% [25 µM] (inactive).
For `O=C(Nc1cccc(Cn2c(=O)[nH]c3ccc(Oc4ncccn4)cc3c2=O)c1)c1ccc(Cl)cc1`, the growth is 53.9% (inactive).
With `CC[C@H](Nc1ncnc2nc[nH]c12)c1nc2cccc(NCc3ccc(C(=O)NO)o3)c2c(=O)n1-c1ccccc1`, the growth is 92.6% (inactive).
Take `CCCCCCCCCC[N+](C)(C)N`: the growth was 106% (inactive).
Turning to `C=C(C)C(C(=O)OCC)(C(=O)OCC)C(C)C`, the growth is 103% (inactive).
In the case of `COC1=CC(c2ccc[nH]2)=N/C1=C\c1[nH]c(C)c(C(=O)CCCCC(=O)NC(C)(C)C)c1C`, the growth is 69.1% (inactive).
In the case of `COc1ccc(NC(=O)/C=C(C)/C=C/C=C(C)/C=C/C2=C(C)CCCC2(C)C)cc1`, the growth is 77.4% (inactive).
Take `CCCCCCCCc1ccc(OCCOCC[N+](C)(C)CC)cc1` (tested in a mixture with another compound): the growth is 9.07% (active).
Regarding `COc1cc2c(cc1OC)C(Cc1cc(OC)c(OC)cc1[N+](=O)[O-])=NCC2`, the growth is 83.7% (inactive).
Still for that read-out and setting: next, `O=C1CCNC1`: 103% (inactive); `COc1ccc(-c2nnc(SCC(=O)Nc3ccc(C(=O)/C=C/c4cc(OC)c(OC)c(OC)c4)cc3)n2-c2ccccc2)cc1OC`: -42.9% [100 µM] (active); `O=S(=O)(O)c1ccc2c(c1)Sc1cc(S(=O)(=O)O)ccc1O2`: 96% (inactive).
On to `Cc1ccc(S(=O)(=O)Nc2cccc(Cn3c(=O)[nH]c4ccc(Oc5ncccn5)cc4c3=O)c2)cc1`, for which the growth is 34.7% (inactive).
As to `CCCCCCCCCCC(C[N+](C)(C)C/C=C/c1ccccc1)C(O)c1ccccc1` (configuration not stated), the growth is 17.4% (inactive).
With `COc1ccc(/C=C2\CCCC3=C2N=C2SC=NN2C3c2ccc(OC)c(OC)c2)cc1OC` (configuration not stated), the growth was 38.1% (inactive).
Regarding `COc1cc(CCNc2cnc3cc(N)cc(N)c3n2)cc(OC)c1`, the growth was 109% (inactive).
The same measure, in the same setting: next, `O=C(CCl)c1ccc2c(c1)CCCC2`: 98.5% (inactive); `Cc1ccc(C(=O)Nc2ccc(CN3CCN(C)CC3)c(C(F)(F)F)c2)cc1C#Cc1cnc(N)c2ccc(F)cc12`: -83.9% (active).
`Cc1ccc(C(=O)Nc2ccc(CN3CCN(C)CC3)c(C(F)(F)F)c2)cc1C#Cc1cncc2ncccc12`: the growth is -84.8% (active).
Still for that read-out and setting: next, `O=C(Nc1ccc(-n2cc(-c3ccncc3)c(-c3ccc(Cl)c(O)c3)n2)cc1)c1cc(C(F)(F)F)cc(C(F)(F)F)c1`: 68.5% (inactive); `CCCCCCCCCC(C)NC(=O)CCl` (configuration not stated): 93.4% (inactive).
As for `COc1ccc(C(=O)CN2C(=O)NC(c3ccccc3)(c3ccccc3)C2=O)cc1`, the growth was 99.4% (inactive).
As for `CCCCCCCCC(=O)Nc1ccc(O)cc1`, the growth was 92.1% (inactive).
Turning to `COc1ccc(-c2nc(SCC(C)C)nc(Nc3ccccc3)c2C#N)cc1`, the growth is 88.1% (inactive).
With `N#Cc1ccc(NC2c3ccccc3CC2O)cc1` (configuration not stated), the growth is 99.1% (inactive).
Turning to `N#CCCCCCCCCCCC#N`, the growth was 101% (inactive).
Still for that read-out and setting: next, `CCOC(=O)c1ccc2n1CCCc1cnc(NC(C)=O)nc1-2`: 93.9% (inactive).
Still for that read-out and setting: next, `O=C(/C(Br)=C/c1ccccc1)c1ccccc1`: 8.01% (active).
`COc1ccc2c(N)ncc(C#Cc3cc(C(=O)Nc4ccc(CN5CCN(C)CC5)c(C(F)(F)F)c4)cnc3C)c2c1`: the growth is 28.2% (inactive).
Take `CCCCCCCCCCCC(=O)OC(C)C(=O)Nc1ccccc1` (configuration not stated): the growth is 100% (inactive).

A further assay has as its system LOX IMVI melanoma. Described as above. The conditions noted are these: 10 µM unless noted.
As for `COc1ccccc1Cn1cc2c(c1)-c1oncc1CC2`, the growth is 37.5% (inactive).
Regarding `CC1=NN(c2cccc(Cl)c2)C(=O)/C1=C\c1cn(-c2nc(N3CCOCC3)nc(N3CCOCC3)n2)c2ccccc12`, the growth was 95.7% (inactive).
`NC(=O)c1c(Nc2ccccc2)nn2cc(-c3nc4ccccc4s3)c(N)nc12`: the growth is 94% (inactive).
As for `COc1cc(/C(=C2/O[C@@H]([C@H]3COC(C)(C)O3)[C@H]3OC(C)(C)O[C@@H]23)c2ccc3c(c2)OCO3)cc(OC)c1OC`, the growth was 47% (inactive).
On the same count and under the same terms, next, `O=C(N/N=C/c1coc2ccccc2c1=O)c1cc2oc(-c3ccccc3)cc2[nH]1`: 98.4% (inactive); `CCCCCCCCCC[N+](C)(C)C`: -78.4% (active); `CCCC(=O)NNc1[nH]c(-c2ccc(OC)cc2)cc1C(=O)OCC`: 103% (inactive).
For the compound `CSCc1ncc(-c2ccc(C(F)(F)F)cc2)c(NC2CCCCCC2)n1`, the growth was 82.7% [25 µM] (inactive).
The same measure, in the same setting: the result for `O=C(Nc1cccc(Cn2c(=O)[nH]c3ccc(Oc4ncccn4)cc3c2=O)c1)c1ccc(Cl)cc1` reads 66.5% (inactive); that for `CC[C@H](Nc1ncnc2nc[nH]c12)c1nc2cccc(NCc3ccc(C(=O)NO)o3)c2c(=O)n1-c1ccccc1`, 95.4% (inactive); that for `C=C(C)C(C(=O)OCC)(C(=O)OCC)C(C)C`, 102% (inactive).
In the case of `COC1=CC(c2ccc[nH]2)=N/C1=C\c1[nH]c(C)c(C(=O)CCCCC(=O)NC(C)(C)C)c1C`, the growth is -34.4% (active).
With `COc1ccc(NC(=O)/C=C(C)/C=C/C=C(C)/C=C/C2=C(C)CCCC2(C)C)cc1`, the growth is 68.4% (inactive).
As for `CCCCCCCCc1ccc(OCCOCC[N+](C)(C)CC)cc1` (tested in a mixture with another compound), the growth is 29.1% (inactive).
As to `COc1cc2c(cc1OC)C(Cc1cc(OC)c(OC)cc1[N+](=O)[O-])=NCC2`, the growth was 75.1% (inactive).
Consider `O=C1CCNC1`, for which the growth is 113% (inactive).
In the case of `COc1ccc(-c2nnc(SCC(=O)Nc3ccc(C(=O)/C=C/c4cc(OC)c(OC)c(OC)c4)cc3)n2-c2ccccc2)cc1OC`, the growth is -88.5% [100 µM] (active).
`O=S(=O)(O)c1ccc2c(c1)Sc1cc(S(=O)(=O)O)ccc1O2`: the growth was 99.7% (inactive).
Take `Cc1ccc(S(=O)(=O)Nc2cccc(Cn3c(=O)[nH]c4ccc(Oc5ncccn5)cc4c3=O)c2)cc1`: the growth is 64.5% (inactive).
`COc1ccc(/C=C2\CCCC3=C2N=C2SC=NN2C3c2ccc(OC)c(OC)c2)cc1OC` (configuration not stated): the growth was 9.24% (active).
As for `COc1cc(CCNc2cnc3cc(N)cc(N)c3n2)cc(OC)c1`, the growth was 108% (inactive).
Regarding `Cc1ccc(C(=O)Nc2ccc(CN3CCN(C)CC3)c(C(F)(F)F)c2)cc1C#Cc1cnc(N)c2ccc(F)cc12`, the growth was -91.4% (active).
For `Cc1ccc(C(=O)Nc2ccc(CN3CCN(C)CC3)c(C(F)(F)F)c2)cc1C#Cc1cncc2ncccc12`, the growth was -79% (active).
Turning to `O=C(Nc1ccc(-n2cc(-c3ccncc3)c(-c3ccc(Cl)c(O)c3)n2)cc1)c1cc(C(F)(F)F)cc(C(F)(F)F)c1`, the growth is 53.1% (inactive).
For the compound `CCCCCCCCCC(C)NC(=O)CCl` (configuration not stated), the growth was 47.9% (inactive).
For `COc1ccc(C(=O)CN2C(=O)NC(c3ccccc3)(c3ccccc3)C2=O)cc1`, the growth is 98% (inactive).
As for `CCCCCCCCC(=O)Nc1ccc(O)cc1`, the growth is 84.8% (inactive).
Consider `COc1ccc(-c2nc(SCC(C)C)nc(Nc3ccccc3)c2C#N)cc1`, for which the growth is 80.1% (inactive).
The same measure, in the same setting: next, `N#CCCCCCCCCCCC#N`: 99.4% (inactive).
For the compound `CCOC(=O)c1ccc2n1CCCc1cnc(NC(C)=O)nc1-2`, the growth is 99.7% (inactive).
In the case of `O=C(/C(Br)=C/c1ccccc1)c1ccccc1`, the growth is -92.2% (active).
For the compound `COc1ccc2c(N)ncc(C#Cc3cc(C(=O)Nc4ccc(CN5CCN(C)CC5)c(C(F)(F)F)c4)cnc3C)c2c1`, the growth is -71.4% (active).
